# In article PMC7862700, “An all-to-all approach to the identification of sequence-specific readers for epigenetic DNA modifications on cytosine”:
# Columns and labels:
# Assay in all cases: DAPPL (digital affinity profiling via proximity ligation, sequencing); 10 mM Tris-HCl pH 7.5, 50 mM NaCl, 1 mM DTT, 4% glycerol, room temperature, 30 min; GST-TFs on glutathione beads, 16-mer random dsDNA library, 0.1% formaldehyde crosslink after washing; high values mean tight binding
# [1] = target: T1, FLI1 (Homo sapiens, UniProt Q01543 1-452); conditions: protein: recombinant; tags: N-terminal GST; dsDNA, one strand shown
# T1 sequence: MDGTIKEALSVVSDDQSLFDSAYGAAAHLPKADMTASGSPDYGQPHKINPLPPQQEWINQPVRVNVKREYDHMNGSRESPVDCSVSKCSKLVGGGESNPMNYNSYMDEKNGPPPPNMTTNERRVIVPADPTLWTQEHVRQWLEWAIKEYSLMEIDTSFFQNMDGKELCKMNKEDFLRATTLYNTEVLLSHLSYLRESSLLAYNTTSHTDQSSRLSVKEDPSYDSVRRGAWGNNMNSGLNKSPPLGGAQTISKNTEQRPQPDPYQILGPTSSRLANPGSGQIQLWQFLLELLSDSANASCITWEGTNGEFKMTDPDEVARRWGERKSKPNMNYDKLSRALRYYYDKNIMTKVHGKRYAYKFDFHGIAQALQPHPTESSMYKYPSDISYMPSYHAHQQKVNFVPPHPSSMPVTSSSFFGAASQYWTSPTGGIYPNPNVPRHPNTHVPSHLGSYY
# Method in brief: (§1)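 GST fusions of human transcription factors were expressed in yeast and captured with glutathione beads. Once given DNA barcodes and pooled alongside a tag-only sample, they were incubated for 30 min at room temperature with 200 nmole of a random double-stranded 16-mer DNA library in Tris/NaCl/DTT/glycerol buffer, then washed, crosslinked (0.1% formaldehyde), proximity-ligated, PCR-amplified and sequenced on an Illumina NextSeq500. The binding signal of each hexamer is its read frequency for a factor divided by its frequency for the tag-only sample.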
# [2] = target: T2, ELK1 (Homo sapiens, UniProt P19419 1-428); conditions: protein: recombinant; tags: N-terminal GST; dsDNA, one strand shown
# T2 sequence: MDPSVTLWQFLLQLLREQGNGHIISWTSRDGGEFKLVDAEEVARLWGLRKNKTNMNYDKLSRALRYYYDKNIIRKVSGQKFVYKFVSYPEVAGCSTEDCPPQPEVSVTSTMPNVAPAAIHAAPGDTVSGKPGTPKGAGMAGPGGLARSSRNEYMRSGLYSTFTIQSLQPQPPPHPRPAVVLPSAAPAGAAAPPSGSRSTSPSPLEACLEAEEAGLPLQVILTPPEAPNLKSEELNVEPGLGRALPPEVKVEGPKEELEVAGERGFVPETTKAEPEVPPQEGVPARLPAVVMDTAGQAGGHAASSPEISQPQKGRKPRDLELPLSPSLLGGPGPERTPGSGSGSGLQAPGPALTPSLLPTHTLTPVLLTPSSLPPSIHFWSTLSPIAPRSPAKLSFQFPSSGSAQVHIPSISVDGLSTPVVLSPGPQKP
# Method in brief: as §1
# [3] = target: T3, GABPA (Homo sapiens, UniProt Q06546 1-454); conditions: protein: recombinant; tags: N-terminal GST; dsDNA, one strand shown
# T3 sequence: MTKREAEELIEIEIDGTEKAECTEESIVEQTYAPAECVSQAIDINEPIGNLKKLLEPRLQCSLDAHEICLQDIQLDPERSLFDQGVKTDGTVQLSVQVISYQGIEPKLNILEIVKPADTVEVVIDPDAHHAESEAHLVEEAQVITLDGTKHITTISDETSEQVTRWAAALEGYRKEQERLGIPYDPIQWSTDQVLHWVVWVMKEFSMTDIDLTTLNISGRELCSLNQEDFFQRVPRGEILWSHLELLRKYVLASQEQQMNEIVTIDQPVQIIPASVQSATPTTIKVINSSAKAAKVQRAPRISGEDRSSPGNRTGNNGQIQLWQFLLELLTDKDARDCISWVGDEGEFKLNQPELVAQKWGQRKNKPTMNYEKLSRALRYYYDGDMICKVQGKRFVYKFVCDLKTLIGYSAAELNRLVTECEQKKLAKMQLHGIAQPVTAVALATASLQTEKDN
# Method in brief: as §1
# [4] = target: T4, ERG (Homo sapiens, UniProt P11308 1-479); conditions: protein: recombinant; tags: N-terminal GST; dsDNA, one strand shown
# T4 sequence: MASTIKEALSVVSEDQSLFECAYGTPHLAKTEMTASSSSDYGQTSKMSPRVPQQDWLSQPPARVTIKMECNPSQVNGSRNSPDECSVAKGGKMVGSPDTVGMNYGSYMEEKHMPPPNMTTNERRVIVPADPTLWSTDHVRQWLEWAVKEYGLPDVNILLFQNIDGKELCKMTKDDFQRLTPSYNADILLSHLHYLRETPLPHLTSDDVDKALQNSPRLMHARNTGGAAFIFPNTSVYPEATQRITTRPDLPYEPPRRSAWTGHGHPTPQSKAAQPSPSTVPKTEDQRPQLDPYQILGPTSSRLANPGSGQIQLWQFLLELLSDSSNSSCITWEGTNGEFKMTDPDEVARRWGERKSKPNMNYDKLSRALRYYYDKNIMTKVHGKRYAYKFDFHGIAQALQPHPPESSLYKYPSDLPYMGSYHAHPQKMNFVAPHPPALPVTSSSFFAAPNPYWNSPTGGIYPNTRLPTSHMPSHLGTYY
# Method in brief: as §1
# [5] = target: ELF1 (Homo sapiens, UniProt P32519 1-619); conditions: protein: recombinant; tags: N-terminal GST; dsDNA, one strand shown
# Method in brief: as §1
# [6] = target: T5, EHF (Homo sapiens, UniProt Q9NZC4 1-300); conditions: protein: recombinant; tags: N-terminal GST; dsDNA, one strand shown
# T5 sequence: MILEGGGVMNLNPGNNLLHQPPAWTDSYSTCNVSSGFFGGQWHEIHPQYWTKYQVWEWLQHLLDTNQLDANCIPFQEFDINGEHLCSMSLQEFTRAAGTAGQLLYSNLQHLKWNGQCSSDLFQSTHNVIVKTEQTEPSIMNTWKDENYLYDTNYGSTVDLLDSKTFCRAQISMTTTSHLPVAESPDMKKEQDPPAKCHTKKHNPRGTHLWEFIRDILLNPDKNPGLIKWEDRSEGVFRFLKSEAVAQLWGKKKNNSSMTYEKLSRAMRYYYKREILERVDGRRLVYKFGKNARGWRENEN
# Method in brief: as §1
# [7] = target: SPI1 (Homo sapiens, UniProt P17947 1-270); conditions: protein: recombinant; tags: N-terminal GST; dsDNA, one strand shown
# Method in brief: as §1
# [8] = target: SPIB (Homo sapiens, UniProt Q01892 1-262); conditions: protein: recombinant; tags: N-terminal GST; dsDNA, one strand shown
# Method in brief: as §1
# [9] = target: T6, ELK3 (Homo sapiens, UniProt P41970 1-407); conditions: protein: recombinant; tags: N-terminal GST; dsDNA, one strand shown
# T6 sequence: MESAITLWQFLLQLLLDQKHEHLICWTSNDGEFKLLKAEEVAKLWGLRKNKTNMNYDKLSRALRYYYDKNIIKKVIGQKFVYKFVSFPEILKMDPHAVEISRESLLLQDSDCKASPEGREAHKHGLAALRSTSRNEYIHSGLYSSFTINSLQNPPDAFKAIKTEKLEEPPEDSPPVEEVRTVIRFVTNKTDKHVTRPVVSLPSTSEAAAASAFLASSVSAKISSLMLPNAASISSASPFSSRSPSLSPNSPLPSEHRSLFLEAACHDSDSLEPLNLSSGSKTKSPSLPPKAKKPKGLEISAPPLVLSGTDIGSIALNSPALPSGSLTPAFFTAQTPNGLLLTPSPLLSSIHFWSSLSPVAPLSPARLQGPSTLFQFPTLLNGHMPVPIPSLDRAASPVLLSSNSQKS
# Method in brief: as §1
# [10] = target: T7, FEV (Homo sapiens, UniProt Q99581 1-238); conditions: protein: recombinant; tags: N-terminal GST; dsDNA, one strand shown
# T7 sequence: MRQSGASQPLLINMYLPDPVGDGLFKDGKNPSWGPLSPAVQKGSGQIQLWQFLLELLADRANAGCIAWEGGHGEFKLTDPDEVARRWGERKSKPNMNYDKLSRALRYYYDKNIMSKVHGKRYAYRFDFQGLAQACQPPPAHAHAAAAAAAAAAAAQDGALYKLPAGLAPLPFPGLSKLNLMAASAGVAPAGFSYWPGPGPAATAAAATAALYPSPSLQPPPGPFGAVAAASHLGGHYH
# Method in brief: as §1
# [11] = target: ETV5 (Homo sapiens, UniProt P41161 1-510); conditions: protein: recombinant; tags: N-terminal GST; dsDNA, one strand shown
# Method in brief: as §1
# [12] = target: HSF1 (Homo sapiens, UniProt Q00613 1-529); conditions: protein: recombinant; tags: N-terminal GST; chain copies: 3; dsDNA, one strand shown
# Method in brief: as §1
# [13] = target: T8, SPIC (Homo sapiens, UniProt Q8N5J4 1-248); conditions: protein: recombinant; tags: N-terminal GST; dsDNA, one strand shown
# T8 sequence: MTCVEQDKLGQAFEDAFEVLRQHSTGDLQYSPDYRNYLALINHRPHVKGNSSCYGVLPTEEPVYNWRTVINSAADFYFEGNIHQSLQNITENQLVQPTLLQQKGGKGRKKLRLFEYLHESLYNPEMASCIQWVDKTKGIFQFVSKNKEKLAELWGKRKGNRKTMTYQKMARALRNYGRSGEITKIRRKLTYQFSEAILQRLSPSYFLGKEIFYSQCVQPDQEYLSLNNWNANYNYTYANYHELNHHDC
# Method in brief: as §1
# [14] = target: ELF4 (Homo sapiens, UniProt Q99607 1-663); conditions: protein: recombinant; tags: N-terminal GST; dsDNA, one strand shown
# Method in brief: as §1
# [15] = target: T9, ELK4 (Homo sapiens, UniProt P28324-2 1-405); conditions: protein: recombinant; tags: N-terminal GST; dsDNA, one strand shown
# T9 sequence: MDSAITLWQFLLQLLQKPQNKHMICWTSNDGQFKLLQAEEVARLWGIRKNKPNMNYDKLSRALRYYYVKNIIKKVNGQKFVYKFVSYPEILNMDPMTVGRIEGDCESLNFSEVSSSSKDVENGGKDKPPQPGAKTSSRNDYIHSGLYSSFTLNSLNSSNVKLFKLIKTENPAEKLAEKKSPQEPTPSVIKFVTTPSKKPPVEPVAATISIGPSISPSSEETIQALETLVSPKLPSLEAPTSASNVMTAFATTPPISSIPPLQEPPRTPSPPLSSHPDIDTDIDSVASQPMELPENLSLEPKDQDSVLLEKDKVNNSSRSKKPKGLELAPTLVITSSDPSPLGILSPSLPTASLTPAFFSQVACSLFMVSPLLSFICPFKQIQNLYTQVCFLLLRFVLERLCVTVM
# Method in brief: as §1
# [16] = target: T10, ETV2 (Homo sapiens, UniProt O00321 1-342); conditions: protein: recombinant; tags: N-terminal GST; dsDNA, one strand shown
# T10 sequence: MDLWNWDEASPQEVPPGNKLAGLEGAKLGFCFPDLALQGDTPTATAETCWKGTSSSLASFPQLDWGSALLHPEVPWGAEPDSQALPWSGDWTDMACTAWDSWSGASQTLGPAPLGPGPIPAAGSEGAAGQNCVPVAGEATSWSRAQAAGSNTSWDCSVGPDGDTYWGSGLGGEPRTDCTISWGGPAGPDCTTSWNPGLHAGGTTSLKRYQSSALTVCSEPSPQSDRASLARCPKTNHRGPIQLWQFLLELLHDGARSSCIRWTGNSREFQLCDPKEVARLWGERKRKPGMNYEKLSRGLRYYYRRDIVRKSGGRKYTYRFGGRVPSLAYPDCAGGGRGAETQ
# Method in brief: as §1
# [17] = target: T11, ELF3 (Homo sapiens, UniProt P78545 1-371); conditions: protein: recombinant; tags: N-terminal GST; dsDNA, one strand shown
# T11 sequence: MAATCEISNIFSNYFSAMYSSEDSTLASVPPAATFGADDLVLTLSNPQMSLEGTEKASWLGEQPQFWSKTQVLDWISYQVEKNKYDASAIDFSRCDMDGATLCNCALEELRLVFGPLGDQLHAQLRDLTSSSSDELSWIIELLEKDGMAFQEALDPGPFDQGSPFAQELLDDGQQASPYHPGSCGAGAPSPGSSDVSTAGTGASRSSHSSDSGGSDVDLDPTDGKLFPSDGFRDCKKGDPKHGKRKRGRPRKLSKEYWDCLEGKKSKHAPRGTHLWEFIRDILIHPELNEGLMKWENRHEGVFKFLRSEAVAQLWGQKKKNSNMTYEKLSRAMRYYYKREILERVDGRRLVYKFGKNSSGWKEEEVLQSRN
# Method in brief: as §1
# [18] = target: CRX (Homo sapiens, UniProt O43186 1-299); conditions: protein: recombinant; tags: N-terminal GST; dsDNA, one strand shown
# Method in brief: as §1
# [19] = target: ETV1 (Homo sapiens, UniProt P50549 1-477); conditions: protein: recombinant; tags: N-terminal GST; dsDNA, one strand shown
# Method in brief: as §1
# Sequence of ELF4 (Q99607 whole entry): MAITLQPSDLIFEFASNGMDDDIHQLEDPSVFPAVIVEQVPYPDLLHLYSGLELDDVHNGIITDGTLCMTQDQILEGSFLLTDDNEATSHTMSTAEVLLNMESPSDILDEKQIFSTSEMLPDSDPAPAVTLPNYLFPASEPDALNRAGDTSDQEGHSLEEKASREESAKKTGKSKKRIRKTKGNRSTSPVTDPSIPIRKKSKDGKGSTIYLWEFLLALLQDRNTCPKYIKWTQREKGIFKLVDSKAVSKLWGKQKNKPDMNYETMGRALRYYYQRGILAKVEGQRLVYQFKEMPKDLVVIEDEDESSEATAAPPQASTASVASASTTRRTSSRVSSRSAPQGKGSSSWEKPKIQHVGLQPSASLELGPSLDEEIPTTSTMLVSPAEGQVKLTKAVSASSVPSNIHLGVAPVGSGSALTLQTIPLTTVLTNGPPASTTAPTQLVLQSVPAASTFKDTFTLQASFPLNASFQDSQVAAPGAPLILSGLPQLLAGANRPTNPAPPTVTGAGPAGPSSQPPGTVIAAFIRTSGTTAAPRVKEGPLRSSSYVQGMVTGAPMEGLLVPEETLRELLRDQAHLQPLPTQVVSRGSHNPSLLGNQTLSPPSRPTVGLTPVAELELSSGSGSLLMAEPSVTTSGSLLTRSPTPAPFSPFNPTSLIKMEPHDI
# Sequence of ETV5 (P41161 whole entry): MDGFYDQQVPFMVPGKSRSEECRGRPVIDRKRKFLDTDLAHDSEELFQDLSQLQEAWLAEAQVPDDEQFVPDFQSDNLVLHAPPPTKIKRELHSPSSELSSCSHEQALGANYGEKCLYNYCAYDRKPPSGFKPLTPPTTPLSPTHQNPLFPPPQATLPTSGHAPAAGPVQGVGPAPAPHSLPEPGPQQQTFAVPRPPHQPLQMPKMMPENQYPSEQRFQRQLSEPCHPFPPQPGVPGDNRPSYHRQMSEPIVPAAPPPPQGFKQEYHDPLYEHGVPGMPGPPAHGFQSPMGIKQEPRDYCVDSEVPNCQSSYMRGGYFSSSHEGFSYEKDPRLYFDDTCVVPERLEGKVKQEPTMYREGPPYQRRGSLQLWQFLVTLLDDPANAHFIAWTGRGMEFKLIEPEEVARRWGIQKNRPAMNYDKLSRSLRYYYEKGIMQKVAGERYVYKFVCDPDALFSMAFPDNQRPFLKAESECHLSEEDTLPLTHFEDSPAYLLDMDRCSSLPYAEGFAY
# Sequence of ETV1 (P50549 whole entry): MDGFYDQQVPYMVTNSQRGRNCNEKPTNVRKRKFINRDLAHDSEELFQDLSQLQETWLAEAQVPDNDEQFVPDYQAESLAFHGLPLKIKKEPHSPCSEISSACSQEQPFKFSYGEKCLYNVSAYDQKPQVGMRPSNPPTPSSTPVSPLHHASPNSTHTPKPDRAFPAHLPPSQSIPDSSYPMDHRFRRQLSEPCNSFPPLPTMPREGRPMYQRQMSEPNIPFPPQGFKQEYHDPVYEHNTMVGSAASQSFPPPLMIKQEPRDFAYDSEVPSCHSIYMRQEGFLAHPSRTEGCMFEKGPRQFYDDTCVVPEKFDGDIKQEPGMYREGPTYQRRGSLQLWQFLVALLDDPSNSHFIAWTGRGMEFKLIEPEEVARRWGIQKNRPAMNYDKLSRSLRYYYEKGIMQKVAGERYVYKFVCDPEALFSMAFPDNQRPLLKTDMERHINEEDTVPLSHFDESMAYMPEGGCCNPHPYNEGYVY
# Sequence of CRX (O43186 whole entry): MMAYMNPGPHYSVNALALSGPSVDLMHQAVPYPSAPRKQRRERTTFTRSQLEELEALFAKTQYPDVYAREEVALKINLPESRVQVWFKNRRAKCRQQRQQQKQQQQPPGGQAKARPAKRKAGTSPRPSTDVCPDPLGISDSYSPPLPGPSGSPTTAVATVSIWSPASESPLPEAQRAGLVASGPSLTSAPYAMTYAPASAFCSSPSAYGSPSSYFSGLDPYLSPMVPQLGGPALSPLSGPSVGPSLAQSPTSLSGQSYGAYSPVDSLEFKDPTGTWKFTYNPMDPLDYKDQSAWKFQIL
# Sequence of ELF1 (P32519 whole entry): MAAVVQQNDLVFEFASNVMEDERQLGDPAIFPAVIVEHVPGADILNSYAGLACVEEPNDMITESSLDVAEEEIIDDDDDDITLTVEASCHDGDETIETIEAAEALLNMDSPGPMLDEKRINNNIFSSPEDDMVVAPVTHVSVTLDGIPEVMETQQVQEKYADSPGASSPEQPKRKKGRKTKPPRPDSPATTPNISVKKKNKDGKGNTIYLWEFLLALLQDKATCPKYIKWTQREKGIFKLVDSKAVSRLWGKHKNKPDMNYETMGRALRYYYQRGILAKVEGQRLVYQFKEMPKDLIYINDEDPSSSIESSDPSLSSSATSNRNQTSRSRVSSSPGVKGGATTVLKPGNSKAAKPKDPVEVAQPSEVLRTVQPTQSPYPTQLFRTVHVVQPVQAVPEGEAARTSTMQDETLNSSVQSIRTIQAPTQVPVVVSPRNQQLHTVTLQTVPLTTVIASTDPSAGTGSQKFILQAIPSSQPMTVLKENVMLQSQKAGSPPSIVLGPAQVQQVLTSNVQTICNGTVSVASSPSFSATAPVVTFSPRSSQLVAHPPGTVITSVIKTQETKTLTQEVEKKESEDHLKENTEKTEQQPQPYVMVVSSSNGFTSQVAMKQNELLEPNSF
# Sequence of HSF1 (Q00613 whole entry): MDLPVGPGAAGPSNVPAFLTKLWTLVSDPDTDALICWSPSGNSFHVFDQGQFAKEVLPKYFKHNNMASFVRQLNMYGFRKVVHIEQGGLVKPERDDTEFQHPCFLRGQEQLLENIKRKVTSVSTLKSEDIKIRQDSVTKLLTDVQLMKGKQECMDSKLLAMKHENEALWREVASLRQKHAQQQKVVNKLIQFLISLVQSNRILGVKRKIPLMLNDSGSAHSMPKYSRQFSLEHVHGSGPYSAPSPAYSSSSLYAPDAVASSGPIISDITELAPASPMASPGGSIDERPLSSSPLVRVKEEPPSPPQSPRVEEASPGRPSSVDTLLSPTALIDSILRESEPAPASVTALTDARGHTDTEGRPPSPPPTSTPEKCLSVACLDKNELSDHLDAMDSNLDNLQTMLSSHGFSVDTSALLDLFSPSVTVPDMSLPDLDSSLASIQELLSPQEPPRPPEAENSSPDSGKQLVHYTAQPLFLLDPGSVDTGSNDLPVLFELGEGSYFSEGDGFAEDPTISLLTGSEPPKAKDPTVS
# Sequence of SPIB (Q01892 whole entry): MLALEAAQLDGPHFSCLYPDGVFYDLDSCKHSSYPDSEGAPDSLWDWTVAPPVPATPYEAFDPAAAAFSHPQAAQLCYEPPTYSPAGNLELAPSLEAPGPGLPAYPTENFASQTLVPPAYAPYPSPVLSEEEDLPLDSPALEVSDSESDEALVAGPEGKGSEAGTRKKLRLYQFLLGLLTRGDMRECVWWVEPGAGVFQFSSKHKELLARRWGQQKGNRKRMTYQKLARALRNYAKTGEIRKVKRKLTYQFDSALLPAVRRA
sequence,measurement,setting,value
TATAAG,binding signal,[1],"1.15 fold enrichment (6-mer frequency, TF over GST control)"
same,binding signal,[2],"1.23 fold enrichment (6-mer frequency, TF over GST control)"
same,binding signal,[3],"1.16 fold enrichment (6-mer frequency, TF over GST control)"
same,binding signal,[4],"1.12 fold enrichment (6-mer frequency, TF over GST control)"
same,binding signal,[5],"1.17 fold enrichment (6-mer frequency, TF over GST control)"
same,binding signal,[6],"1.1 fold enrichment (6-mer frequency, TF over GST control)"
same,binding signal,[7],"1.13 fold enrichment (6-mer frequency, TF over GST control)"
same,binding signal,[8],"1.12 fold enrichment (6-mer frequency, TF over GST control)"
same,binding signal,[9],"1.24 fold enrichment (6-mer frequency, TF over GST control)"
same,binding signal,[10],"1.05 fold enrichment (6-mer frequency, TF over GST control)"
same,binding signal,[11],"1.12 fold enrichment (6-mer frequency, TF over GST control)"
same,binding signal,[12],"1.51 fold enrichment (6-mer frequency, TF over GST control)"
same,binding signal,[13],"1.1 fold enrichment (6-mer frequency, TF over GST control)"
same,binding signal,[14],"1.15 fold enrichment (6-mer frequency, TF over GST control)"
same,binding signal,[15],"1.08 fold enrichment (6-mer frequency, TF over GST control)"
same,binding signal,[16],"1.22 fold enrichment (6-mer frequency, TF over GST control)"
same,binding signal,[17],"1.23 fold enrichment (6-mer frequency, TF over GST control)"
same,binding signal,[18],"2.08 fold enrichment (6-mer frequency, TF over GST control)"
same,binding signal,[19],"1.15 fold enrichment (6-mer frequency, TF over GST control)"
